This note sets out measurements from PubChem BioAssay (EPA / NIEHS).

Assay [1] is described as follows: ATG_M_32_CIS: Attagene CIS-FACTORIAL HepG2 Assay for M32 Transcription Factor (Internal Marker) (AID 2282949).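 Further: background control marker of the multiplexed CIS panel rather than a real target.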 As to conditions: HepG2 Attagene cis-factorial M32 reporter, mRNA; actives raise or lower the signal. Put shortly:
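Following 24 h chemical exposure of HepG2 cells transiently expressing cis-promoter reporter constructs, reporter transcript levels were determined by RT-PCR with fluorescent labelling and capillary electrophoresis, then fitted bidirectionally against DMSO.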

Assay [2] is described as follows: ATG_M_06_CIS: Attagene CIS-FACTORIAL HepG2 Assay for M06 Transcription Factor (Internal Marker) (AID 2282950). As to conditions: HepG2 Attagene CIS-FACTORIAL M06 internal marker reporter; actives raise or lower the signal. In short, it runs like this: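 Cells (HepG2, transiently carrying cis-driven reporter units) receive chemical for 24 h before RNA isolation. Reporter cDNA is PCR-amplified, FAM-labelled by primer extension, HpaI-digested and sized on a capillary analyser.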

Assay [3] addresses Hypoxia-inducible factor 1-alpha (Homo sapiens) (UniProt Q16665). The assay can be described thus: ATG_HIF1a_CIS: Attagene CIS-FACTORIAL HepG2 Assay for human Hypoxia Inducible Factor 1 (HIF1A) (AID 2282951). As to conditions: HepG2 Attagene cis-factorial HIF1a reporter transcription; actives raise or lower the signal. In short, it runs like this: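 Fluorescence intensity of capillary-separated, 6-FAM-labelled reporter amplicons gives mRNA induction in HepG2 cells carrying transfected cis-promoter reporter units; cells exposed 24 h, responses fitted up or down from DMSO.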

The target of assay [4] is Hepatocyte nuclear factor 6 (Homo sapiens) (UniProt Q9UBC0). The assay can be described thus: ATG_HNF6_CIS: Attagene CIS-FACTORIAL HepG2 Assay for human Hepatocyte Nuclear Factor 6 (HNF6) (AID 2282952). As to conditions: HepG2 Attagene cis-factorial HNF6 reporter transcription; actives raise or lower the signal. In short, it runs like this:
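HepG2 cells transiently transfected with cis-element-driven multiple reporter transcription units, dosed 24 h; reporter mRNA quantified by RT-PCR, FAM primer extension, HpaI digestion and capillary electrophoresis; bidirectional fit versus DMSO baseline.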

Assay [5] deals with Heat shock factor protein 1 (Homo sapiens) (UniProt Q00613). The assay can be described thus: ATG_HSE_CIS: Attagene CIS-FACTORIAL HepG2 Assay for human Heat Shock Transcription Factor 1 (HSE) (AID 2282953). As to conditions: HepG2 HSE cis-reporter, Attagene RNA transcription; actives raise or lower the signal. Put shortly:
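Liver-derived HepG2 cells carry transiently introduced multiple reporter units governed by cis promoters. Reporter RNA measured 24 h post-dose through reverse transcription, PCR amplification, fluorescent labelling and capillary electrophoresis, normalised to DMSO.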

A short description of assay [6]: ATG_MRE_CIS: Attagene CIS-FACTORIAL HepG2 Assay for human Metal Responsive Element (MRE) (AID 2282954). As to conditions: HepG2 MRE cis-reporter transcription, Attagene multiplex; actives raise or lower the signal. Put shortly: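 HepG2 cells transiently transfected with multiple cis-element reporter units measure endogenous MTF1-driven transcription. After 24 h compound exposure, reporter mRNA is quantified by RT-PCR with 6-FAM labelling, HpaI digestion and capillary electrophoresis; bidirectional fits versus DMSO.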

Assay [7] in a line: ATG_PBREM_CIS: Attagene CIS-FACTORIAL HepG2 Assay for human Phenobarbital-responsive Enhancer Module (PBREM) (AID 2282955). As to conditions: HepG2 PBREM cis-reporter, Attagene multiplexed transcription; actives raise or lower the signal. Put shortly:
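Cells were transfected with cis-element reporter units and treated for 24 h, after which RNA was extracted and reporter transcripts measured by RT-PCR and capillary electrophoresis.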

The target of assay [8] is Paired box protein Pax-6 (Homo sapiens) (UniProt P26367). The assay can be described thus: ATG_Pax6_CIS: Attagene CIS-FACTORIAL HepG2 Assay for human Paired Box 6 (PAX6) (AID 2282956). Particulars: HepG2 CIS-FACTORIAL PAX6 reporter transcription, RNA readout; actives raise or lower the signal. In short, it runs like this:
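Multiplexed cis-reporter HepG2 system; 24 h treatment; reporter mRNA read by RT-PCR/CE fluorescence; bidirectional fit vs DMSO.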

Assay [9] is described as follows: ATG_PXRE_CIS: Attagene CIS-FACTORIAL HepG2 Assay for human Pregnane X Receptor Element (PXRE) (AID 2282957). Particulars: HepG2 Attagene CIS-FACTORIAL PXRE reporter, mRNA; actives raise or lower the signal. In short, it runs like this: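 HepG2 cells transiently transfected with cis-regulated multiple reporter transcription units; endogenous factor activity measured as reporter mRNA 24 h after dosing. RT-PCR, fluorescent primer extension, HpaI digestion, capillary electrophoresis; bidirectional fit versus DMSO baseline.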

Assay [10] is described as follows: ATG_PPRE_CIS: Attagene CIS-FACTORIAL HepG2 Assay for human Peroxisome Proliferator-activated Response Element (PPRE) (AID 2282958). Particulars: HepG2 PPRE cis-element reporter, Attagene transcription factor profiling; actives raise or lower the signal. Put shortly:
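In this cell-based multiplex, a PPRE cis element drives a reporter sequence in transiently transfected HepG2 cells. Following 24 h treatment, labeled cDNA amplicons are sized and quantified by capillary electrophoresis, with DMSO defining baseline.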

Assay [11] can be described thus: ATG_RORE_CIS: Attagene CIS-FACTORIAL HepG2 Assay for human RAR-related Orphan Receptor Element (RORE) (AID 2282959). Particulars: HepG2 Attagene cis-factorial RORE reporter, mRNA; actives raise or lower the signal. In short, it runs like this:
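Endogenous factor activity at a cis response element is read as reporter transcript levels in HepG2 cells, 24 h post-dose. Transcripts are quantified by RT-PCR with capillary electrophoresis, and data fitted in both directions against DMSO.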

A short description of assay [12]: ATG_Sox_CIS: Attagene CIS-FACTORIAL HepG2 Assay for human SRY-box transcription factor (SOX) (AID 2282960). Particulars: HepG2 Attagene cis-factorial SOX reporter, mRNA; actives raise or lower the signal. Put shortly:
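Measures mRNA induction of a SOX1-associated reporter in HepG2 after 24 h dosing. Fluorescently labelled RT-PCR fragments are separated by capillary electrophoresis, and gain or loss relative to DMSO control is fitted.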

In assay [13] the target is Transcription factor Sp1 (Homo sapiens) (UniProt P08047). The assay can be described thus: ATG_Sp1_CIS: Attagene CIS-FACTORIAL HepG2 Assay for human Specificity Protein 1 (Sp1) (AID 2282961). As to conditions: HepG2 Sp1 cis-reporter transcription, actives raise or lower the signal. In short, it runs like this: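 Cells: HepG2, transiently transfected with cis-regulated multiplexed reporters. Exposure: 24 h. Detection: reporter transcripts amplified, fluorescently labeled, restriction-digested and sized by capillary electrophoresis. Analysis: bidirectional fit relative to DMSO.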

Assay [14] can be described thus: ATG_SREBP_CIS: Attagene CIS-FACTORIAL HepG2 Assay for human Sterol Regulatory Element Binding (SREBP) (AID 2282962). Particulars: HepG2 Attagene cis-factorial SREBP reporter, mRNA; actives raise or lower the signal. Put shortly:
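mRNA induction of transfected cis-promoter reporters in HepG2 cells, 24 h post-dose. Detection: RT-PCR with 6-FAM-labelled products, HpaI digest, capillary electrophoresis. DMSO served as negative control and baseline.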

The target of assay [15] is Signal transducer and activator of transcription 3 (Homo sapiens) (UniProt P40763). Nature of the assay: ATG_STAT3_CIS: Attagene CIS-FACTORIAL HepG2 Assay for human Signal Transducer and Activator of Transcription 3 (STAT3) (AID 2282963). As to conditions: HepG2, Attagene cis-factorial STAT3 reporter transcription; actives raise or lower the signal. In short, it runs like this:
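HepG2 cells transiently transfected with cis-element-driven multiple reporter transcription units; after 24 h chemical exposure, reporter mRNA measured by RT-PCR, 6-FAM primer-extension labelling, HpaI digestion and capillary electrophoresis. Bidirectional fitting versus DMSO baseline.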

A short description of assay [16]: ATG_TA_CIS: Attagene CIS-FACTORIAL HepG2 Assay for human TA Basal Promoter (AID 2282964). As to conditions: HepG2 Attagene CIS-factorial TA basal promoter reporter; actives raise or lower the signal. Put shortly:
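Background internal-marker endpoint from a 52-component HepG2 cis-reporter panel. Cells treated 24 h; reporter transcripts quantified via RT-PCR and CE fluorescence against DMSO baseline.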

Assay [17] is described as follows: ATG_TCF_b_cat_CIS: Attagene CIS-FACTORIAL HepG2 Assay for human T-Cell-Factor with beta-catenin (TCF/b-cat) (AID 2282965). As to conditions: HepG2 TCF/beta-catenin cis-reporter transcription, actives raise or lower the signal. Put shortly:
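HepG2 cells transiently transfected with multiple cis-promoter-regulated reporter transcription units, so endogenous transcription factor activity is measured. Reporter mRNA read 24 hours after dosing by RT-PCR, fluorescent labelling and capillary electrophoresis; bidirectional fitting against DMSO.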

A short description of assay [18]: ATG_TAL_CIS: Attagene CIS-FACTORIAL HepG2 Assay for human TAL Basal Promoter (AID 2282966).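 Further: background control endpoint measuring basal TAL promoter reporter mRNA not a specific factor.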 Particulars: HepG2 Attagene cis-factorial TAL promoter reporter; actives raise or lower the signal. Put shortly:
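HepG2 cells were transiently transfected with promoter-driven multiplexed reporter units and dosed for 24 h. Reporter mRNA was measured by RT-PCR with capillary electrophoresis fluorescence; bidirectional fits used DMSO as baseline, serving as a background control.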

Assay [19] in a line: ATG_VDRE_CIS: Attagene CIS-FACTORIAL HepG2 Assay for human Vitamin D Receptor Element (VDRE) (AID 2282968). As to conditions: HepG2 VDRE cis-reporter transcription, actives raise or lower the signal. In short, it runs like this:
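HepG2 cells transiently transfected with cis-element reporter units, dosed 24 h; reporter mRNA measured by RT-PCR, 6-FAM labeling, HpaI digestion and capillary electrophoresis. Activity fitted bidirectionally against DMSO baseline.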

Assay [20] is described as follows: ATG_TGFb_CIS: Attagene CIS-FACTORIAL HepG2 Assay for human Transforming Growth Factor (TGF) (AID 2282967). Particulars: HepG2 Attagene CIS TGFb reporter, mRNA transcription; actives raise or lower the signal. In short, it runs like this: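 Liver HepG2 line, cis-factorial reporter panel, 24 h dosing. Quantitation: RT-PCR products labeled with 6-FAM, cut with HpaI, resolved by capillary electrophoresis; DMSO-referenced bidirectional analysis.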

Activity calls are given as the source filed them. How the source made its calls: active means hit-call score of the fitted dose curve at least 0.9, where 1 is the maximum; inactive means score below 0.9.

Sequence of Hepatocyte nuclear factor 6 (Homo sapiens) (Q9UBC0 whole entry, looked up): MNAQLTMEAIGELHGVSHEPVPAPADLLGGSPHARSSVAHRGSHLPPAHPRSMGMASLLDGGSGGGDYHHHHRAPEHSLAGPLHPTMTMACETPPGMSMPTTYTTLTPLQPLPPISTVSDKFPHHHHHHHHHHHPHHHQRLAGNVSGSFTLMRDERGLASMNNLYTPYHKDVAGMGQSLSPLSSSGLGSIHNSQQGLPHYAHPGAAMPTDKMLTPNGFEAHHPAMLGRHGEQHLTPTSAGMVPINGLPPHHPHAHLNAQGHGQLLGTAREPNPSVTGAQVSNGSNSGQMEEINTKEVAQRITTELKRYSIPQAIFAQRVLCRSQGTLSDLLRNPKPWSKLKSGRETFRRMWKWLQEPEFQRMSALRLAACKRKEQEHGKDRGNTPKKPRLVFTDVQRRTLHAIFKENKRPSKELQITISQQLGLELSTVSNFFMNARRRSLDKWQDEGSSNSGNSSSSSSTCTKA
Sequence of Hypoxia-inducible factor 1-alpha (Homo sapiens) (Q16665 whole entry, looked up): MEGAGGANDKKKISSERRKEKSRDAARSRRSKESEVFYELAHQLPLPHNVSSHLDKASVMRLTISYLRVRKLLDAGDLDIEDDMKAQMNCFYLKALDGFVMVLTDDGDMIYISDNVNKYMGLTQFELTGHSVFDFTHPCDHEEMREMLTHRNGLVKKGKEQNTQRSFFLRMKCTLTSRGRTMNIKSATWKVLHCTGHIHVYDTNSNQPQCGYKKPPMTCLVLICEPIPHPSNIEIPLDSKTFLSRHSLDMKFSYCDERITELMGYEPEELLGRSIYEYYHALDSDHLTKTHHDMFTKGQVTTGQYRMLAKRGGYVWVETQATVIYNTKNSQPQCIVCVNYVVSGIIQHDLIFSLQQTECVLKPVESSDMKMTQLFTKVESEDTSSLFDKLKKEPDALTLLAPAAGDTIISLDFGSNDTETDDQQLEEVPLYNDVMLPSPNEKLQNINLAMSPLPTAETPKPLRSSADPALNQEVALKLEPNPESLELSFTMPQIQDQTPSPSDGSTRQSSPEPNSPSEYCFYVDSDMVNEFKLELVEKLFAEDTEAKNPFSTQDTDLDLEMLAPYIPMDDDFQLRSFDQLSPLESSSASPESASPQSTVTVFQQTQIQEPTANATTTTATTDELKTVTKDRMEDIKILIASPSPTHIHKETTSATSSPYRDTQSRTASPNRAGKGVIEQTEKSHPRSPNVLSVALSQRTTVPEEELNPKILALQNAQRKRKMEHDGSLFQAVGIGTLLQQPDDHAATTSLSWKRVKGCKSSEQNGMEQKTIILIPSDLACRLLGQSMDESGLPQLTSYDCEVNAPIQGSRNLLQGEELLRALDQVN
Sequence of Paired box protein Pax-6 (Homo sapiens) (P26367 whole entry, looked up): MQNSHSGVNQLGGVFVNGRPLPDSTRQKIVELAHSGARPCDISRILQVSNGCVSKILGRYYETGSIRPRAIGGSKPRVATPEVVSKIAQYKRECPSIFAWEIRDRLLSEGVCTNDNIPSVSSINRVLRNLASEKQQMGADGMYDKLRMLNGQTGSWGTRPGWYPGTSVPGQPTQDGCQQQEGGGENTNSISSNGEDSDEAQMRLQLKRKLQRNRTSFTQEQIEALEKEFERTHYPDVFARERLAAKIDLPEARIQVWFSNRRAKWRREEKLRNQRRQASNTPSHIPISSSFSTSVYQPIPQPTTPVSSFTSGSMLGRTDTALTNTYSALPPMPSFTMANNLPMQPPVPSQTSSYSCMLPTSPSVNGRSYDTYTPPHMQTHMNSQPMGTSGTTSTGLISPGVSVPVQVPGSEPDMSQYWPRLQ
Sequence of Transcription factor Sp1 (Homo sapiens) (P08047 whole entry, looked up): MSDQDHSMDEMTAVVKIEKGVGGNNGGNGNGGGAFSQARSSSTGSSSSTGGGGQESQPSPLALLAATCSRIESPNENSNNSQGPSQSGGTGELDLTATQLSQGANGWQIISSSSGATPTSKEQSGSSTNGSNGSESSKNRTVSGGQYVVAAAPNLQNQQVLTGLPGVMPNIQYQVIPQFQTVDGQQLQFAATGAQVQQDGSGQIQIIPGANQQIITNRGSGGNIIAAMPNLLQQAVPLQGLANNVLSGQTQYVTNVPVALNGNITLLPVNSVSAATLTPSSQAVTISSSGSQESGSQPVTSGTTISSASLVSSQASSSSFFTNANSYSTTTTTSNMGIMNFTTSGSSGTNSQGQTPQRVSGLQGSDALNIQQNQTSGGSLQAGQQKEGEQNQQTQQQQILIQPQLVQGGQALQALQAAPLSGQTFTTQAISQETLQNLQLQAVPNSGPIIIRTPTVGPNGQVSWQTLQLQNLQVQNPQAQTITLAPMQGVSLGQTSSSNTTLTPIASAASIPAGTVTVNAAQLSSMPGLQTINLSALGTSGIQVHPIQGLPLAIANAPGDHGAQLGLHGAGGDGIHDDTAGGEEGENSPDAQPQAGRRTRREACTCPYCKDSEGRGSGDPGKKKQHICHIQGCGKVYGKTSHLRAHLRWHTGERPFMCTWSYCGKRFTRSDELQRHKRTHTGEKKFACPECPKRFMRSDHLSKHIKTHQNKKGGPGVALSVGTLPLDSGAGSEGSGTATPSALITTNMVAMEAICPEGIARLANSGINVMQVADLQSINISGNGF
Sequence of Heat shock factor protein 1 (Homo sapiens) (Q00613 whole entry, looked up): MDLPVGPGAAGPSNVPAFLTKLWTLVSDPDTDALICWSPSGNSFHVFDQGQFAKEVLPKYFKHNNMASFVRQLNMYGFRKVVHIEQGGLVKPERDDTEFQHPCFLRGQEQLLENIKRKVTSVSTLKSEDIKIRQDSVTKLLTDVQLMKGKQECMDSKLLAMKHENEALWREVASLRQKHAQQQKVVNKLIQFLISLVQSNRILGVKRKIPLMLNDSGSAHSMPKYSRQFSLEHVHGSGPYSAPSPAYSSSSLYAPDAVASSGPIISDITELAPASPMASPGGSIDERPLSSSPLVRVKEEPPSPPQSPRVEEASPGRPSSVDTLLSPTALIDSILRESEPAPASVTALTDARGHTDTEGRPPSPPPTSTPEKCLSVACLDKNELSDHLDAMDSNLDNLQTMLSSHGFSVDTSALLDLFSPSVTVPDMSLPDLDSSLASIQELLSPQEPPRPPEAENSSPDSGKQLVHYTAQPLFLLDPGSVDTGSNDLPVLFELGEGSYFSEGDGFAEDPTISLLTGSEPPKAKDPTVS
Sequence of Signal transducer and activator of transcription 3 (Homo sapiens) (P40763 whole entry, looked up): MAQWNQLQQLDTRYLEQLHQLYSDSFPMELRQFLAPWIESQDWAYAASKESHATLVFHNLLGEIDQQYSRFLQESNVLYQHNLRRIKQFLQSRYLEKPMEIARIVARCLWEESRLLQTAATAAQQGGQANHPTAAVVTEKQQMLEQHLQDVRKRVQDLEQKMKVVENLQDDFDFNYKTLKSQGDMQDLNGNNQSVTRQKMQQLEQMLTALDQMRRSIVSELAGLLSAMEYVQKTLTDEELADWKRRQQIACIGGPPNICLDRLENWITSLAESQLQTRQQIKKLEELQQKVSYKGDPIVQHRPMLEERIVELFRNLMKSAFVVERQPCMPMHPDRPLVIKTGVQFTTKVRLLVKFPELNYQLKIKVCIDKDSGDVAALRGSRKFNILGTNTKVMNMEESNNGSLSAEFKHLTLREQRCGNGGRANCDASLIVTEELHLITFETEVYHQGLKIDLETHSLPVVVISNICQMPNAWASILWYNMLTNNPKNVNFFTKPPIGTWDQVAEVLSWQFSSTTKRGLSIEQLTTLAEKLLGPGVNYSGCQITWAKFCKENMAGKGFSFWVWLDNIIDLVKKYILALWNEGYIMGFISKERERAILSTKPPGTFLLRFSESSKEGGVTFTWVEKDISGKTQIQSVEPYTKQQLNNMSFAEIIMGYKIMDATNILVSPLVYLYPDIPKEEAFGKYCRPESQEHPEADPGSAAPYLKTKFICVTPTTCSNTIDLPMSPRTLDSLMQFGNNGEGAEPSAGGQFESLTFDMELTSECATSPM

The AC50 is the concentration at which the activity in the assay is half-maximal. In the case of `O=C1c2ccccc2C(=O)C1C(=O)C(c1ccccc1)c1ccc(Cl)cc1` (stereo not drawn), the call in assay [1], in assay [3] and in assay [16] was inactive. Besides, the AC50 in [2] is 88.4 µM (active); in assay [4], 61.5 µM (active); in assay [5], 62.8 µM (active); in assay [6] it was 17.8 µM (active); in assay [7], 9.73 µM (active); in assay [8] it was 8.23 µM (active). Moreover, the AC50 in assay [9] is 1.51 µM (active); in assay [10] it was 3.53 µM (active); in [11], 8.58 µM (active); in assay [12], 7.35 µM (active); in assay [13] it was 7.69 µM (active); in assay [14], 9.14 µM (active). Moreover, the AC50 in [15] is 167 µM (active); in assay [17], 12.2 µM (active); in assay [18] it was 161 µM (active); in assay [19], 2.93 µM (active).

Consider `Fc1cccc(Cl)c1CCl`, for which the call in assay [1], in assay [2], in [3], in assay [4], in assay [6] and in assay [7] was inactive. Besides, the compound was classed as inactive in assay [9], in assay [10], in assay [11], in assay [14], in assay [15] and in [16]. Further, the call in assay [18] and in assay [20] was inactive. Also, the AC50 in assay [5] is 159 µM (active); in [8], 73.9 µM (active); in assay [12], 100 µM (active); in assay [13] it was 65.3 µM (active); in assay [17], 100 µM (active).

As to `CC(C)[C@H](C(=O)OC(C#N)c1cccc(Oc2ccccc2)c1)c1ccc(OC(F)F)cc1` (stereo partly drawn), the compound was called inactive in assay [1], in [2], in [3], in assay [4], in assay [5] and in assay [6]. Besides, the compound was called inactive in assay [8], in assay [10], in [11], in assay [12], in [13] and in [14]. The call in [15], in [16], in assay [17], in assay [18] and in assay [20] was inactive. Further, the AC50 in [7] is 1.18 µM (active); in [9] it was 0.396 µM (active); in [19] it was 1.08 µM (active).

Regarding `CCCSP(=S)(OCC)Oc1ccc(SC)cc1` (stereo not drawn), the compound was called inactive in assay [1], in assay [2], in assay [3], in assay [4], in assay [5] and in assay [6]. Further, the call in assay [8], in assay [10], in assay [11], in [12], in assay [13] and in assay [14] was inactive. For the same compound, the compound was classed as inactive in [15], in assay [16], in [17] and in assay [18]. Further, the AC50 was 2.14 µM (active) in assay [7], 2.92 µM (active) in assay [9], 100 µM (active) in assay [20] and 4.63 µM (active) in assay [19].
